The text below walks through data of PubChem BioAssay (NCI).

About 83,000 compounds went through this panel and 20% of them were active in at least one assay; those are over-represented in the sample as a whole.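 96-well plates, one dose, 48 hours. Percent growth reported; active if below 10.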 A number with no mark means an inactive call. Activity calls are given as the source filed them.

Test systems include NCI-H23 lung; NCI-H226 lung; NCI-H322M lung; HOP-62 NSCLC; NCI-H460 lung; HOP-92 NSCLC; NCI-H522 lung; A549/ATCC NSCLC; 786-0 renal; COLO 205 colon.
Holding throughout (assay): NCI-60 one-dose screen, 48 h (100 = growth as untreated, 0 = no growth, -100 = all killed)
Details in all cases: 10 µM unless noted

As to `CCN1CC(=O)N(/N=C2\C(=O)Nc3ccccc32)C1=S`, the growth in the test with NCI-H23 lung was 91.4%; with NCI-H226 lung, 69.6%; with NCI-H322M lung, 88.6%; in the test with HOP-62 NSCLC, 87%; in the test with NCI-H460 lung, 88.3%; in the test on HOP-92 NSCLC, 87.8%. In addition, the growth with NCI-H522 lung is 85.4%; with A549/ATCC NSCLC, 98.9%; with 786-0 renal it was 103%; in the test on COLO 205 colon, 101%.

Regarding `COc1ccc(OC)c(C(=O)/C=C/c2cc3c(c(OC)c2OC)OCO3)c1`, the growth in the test on NCI-H23 lung was 57.8%; in the test with NCI-H226 lung, 92%; in the test on NCI-H322M lung, 71.1%; in the test on HOP-62 NSCLC, 101%; with NCI-H460 lung, 50.1%; in the test with HOP-92 NSCLC it was 62.2%. Besides, the growth was 74.3% in the test on NCI-H522 lung, 62.7% with A549/ATCC NSCLC, 100% with 786-0 renal and 95.8% with COLO 205 colon.

Regarding `CC1=C(CCC(C)N(C)Cc2ccc(OCCCN3CCCC3)cc2)C(C)(C)CCC1` (stereo not given), the growth in the test on NCI-H23 lung was 64%; with NCI-H226 lung it was 85.5%; in the test with NCI-H322M lung it was 55.5%; in the test on HOP-62 NSCLC, 36.6%; in the test with NCI-H460 lung, 5.81% (active); in the test on HOP-92 NSCLC, 27.3%. Besides, the growth with NCI-H522 lung was -52.2% (active); with A549/ATCC NSCLC, 37.8%; in the test on 786-0 renal it was 17.3%; in the test with COLO 205 colon, -78.8% (active).

Turning to `Cn1cc(-c2nc(-c3c[nH]c4ccncc34)cs2)c2ccccc21`, the growth in the test on NCI-H23 lung is 86%; with NCI-H226 lung it was 87.6%; with NCI-H322M lung, 82.5%; in the test with HOP-62 NSCLC, 60.4%; in the test on NCI-H460 lung, -37.7% (active); with HOP-92 NSCLC, 53.9%. Further, the growth with NCI-H522 lung is 66.8%; in the test with A549/ATCC NSCLC, 42.1%; in the test on 786-0 renal it was 77.3%; in the test with COLO 205 colon, -67.3% (active).

In the case of `CCNc1cc(-c2cccc(OC(F)(F)F)c2)nc2ccc(N3CCCC3)cc12`, the growth is 7.13% (active) with NCI-H23 lung; 37.3% with NCI-H226 lung; 22.1% in the test on NCI-H322M lung; -10.1% (active) in the test on HOP-62 NSCLC; 1.03% (active) in the test on NCI-H460 lung; -6.27% (active) in the test on HOP-92 NSCLC. The growth in the test with NCI-H522 lung is -16.8% (active); in the test on A549/ATCC NSCLC it was 10.3%; in the test with 786-0 renal, -18.4% (active); in the test on COLO 205 colon, -65.9% (active).

Turning to `CCN1CCN(Cc2cn(CC(=O)Nc3ccc4c(ccn4Cc4ccccc4)c3)nn2)CC1`, the growth is 104% in the test with NCI-H23 lung; 91.8% with NCI-H226 lung; 98.8% in the test with NCI-H322M lung; 96% with HOP-62 NSCLC; 114% in the test on NCI-H460 lung; 87.6% in the test on HOP-92 NSCLC. Besides, the growth with NCI-H522 lung was 99.9%; with A549/ATCC NSCLC, 102%; with 786-0 renal, 97.8%; in the test with COLO 205 colon it was 99.4%.

Take `CN(CCn1sc(=O)n(Cc2ccccc2)c1=O)Cc1ccc2c(Cl)cc(Cl)c(O)c2n1`: the growth in the test with NCI-H23 lung is 50.1%; in the test on NCI-H226 lung it was 61.9%; with NCI-H322M lung, 41%; with HOP-62 NSCLC, 25.2%; in the test with NCI-H460 lung, 19.8%; in the test with HOP-92 NSCLC, 36%. The growth with NCI-H522 lung is 80.9%; with A549/ATCC NSCLC, 32.6%; with 786-0 renal, 37.6%; in the test on COLO 205 colon, 93.7%.

With `Cc1cccnc1NC(=S)Nc1ncccc1C`, the growth in the test on NCI-H23 lung is 99.2%; in the test with NCI-H226 lung, 100%; in the test on NCI-H322M lung, 107%; in the test on HOP-62 NSCLC it was 109%; in the test on NCI-H460 lung it was 107%; in the test with HOP-92 NSCLC, 109%. Further, the growth was 88.9% in the test on NCI-H522 lung, 110% in the test with A549/ATCC NSCLC, 90.1% with 786-0 renal and 116% in the test with COLO 205 colon.

Turning to `CCCc1cc(NC)nc(S(=O)(=O)CC)n1`, the growth with NCI-H23 lung is 102%; in the test with NCI-H226 lung it was 108%; with NCI-H322M lung it was 106%; in the test with HOP-62 NSCLC, 110%; in the test on NCI-H460 lung it was 110%; in the test on HOP-92 NSCLC, 108%. Besides, the growth in the test with NCI-H522 lung is 95.9%; in the test on A549/ATCC NSCLC it was 105%; with 786-0 renal it was 101%; in the test on COLO 205 colon, 120%.

Consider `O=C1N(Cc2ccccc2Cl)c2ccccc2C12NN=C(c1cccc(Cl)c1)S2` (stereo not given), for which the growth in the test on NCI-H23 lung was -18.7% (active); in the test on NCI-H226 lung, -58.4% (active); with NCI-H322M lung, -12.7% (active); in the test with HOP-62 NSCLC, -22.6% (active); with NCI-H460 lung, -50.7% (active); in the test with HOP-92 NSCLC, -68.3% (active). The growth is 16.7% in the test with NCI-H522 lung, -63.7% (active) in the test on A549/ATCC NSCLC, -67.7% (active) in the test with 786-0 renal and 66.8% in the test on COLO 205 colon.

As for `O=C1/C(=C/c2ccc(Cl)cc2)COc2ccc(O)cc21`, the growth with NCI-H23 lung is 90.9%; in the test with NCI-H226 lung, 98.8%; with NCI-H322M lung, 94.8%; with HOP-62 NSCLC, 102%; with NCI-H460 lung, 102%; in the test on HOP-92 NSCLC, 95.9%. For the same molecule, the growth in the test with NCI-H522 lung was 13.9%; in the test with A549/ATCC NSCLC, 89%; with 786-0 renal, 64.2%; with COLO 205 colon, 78.2%.
